{"source": "PubChem BioAssay AID372", "about": "(MTDP, 2006)", "note": "About 770 (0.77%) of roughly 100,000 compounds were called active. Shown is part of a subset that was picked to be rich in actives. A number with no mark means an inactive call. Cut-off read from the data, not from the text of the source: active = inhibition above about 50%; inactive = the rest.", "data": [{"target": "Gag-Pol polyprotein (Human immunodeficiency virus type 1 group M subtype B (isolate HXB2)) (UniProt P04585)", "assay": "RNase H inhibition, HIV 1 Gag Pol polyprotein, FRET biochemical assay, screening (AID 372)", "conditions": "HIV-1 RT RNase H, FRET RNA/DNA substrate fluorescence; at 10 µM; stronger effect = higher value", "values": [{"smiles": "Cc1ccccc1/C=N/NC(=O)Nc1ccccc1", "inhibition": "16%"}, {"smiles": "O=C(NC(=S)Nc1ccccc1[N+](=O)[O-])c1ccc(-c2ccccc2)cc1", "inhibition": "13%"}, {"smiles": "Cc1cccc(OC(=O)c2cccc([N+](=O)[O-])c2)c1", "inhibition": "6%"}, {"smiles": "O=C(/C=C/c1ccc(-c2ccc(Cl)cc2)o1)c1ccccc1", "inhibition": "20%"}, {"smiles": "CCc1ccc2oc(-c3ccc(NC(=S)NC(=O)c4cccc(Cl)c4)cc3)nc2c1", "inhibition": "17%"}, {"smiles": "O=C1NC(=O)C(=Cc2cccn2-c2ccc(Cl)cc2)C(=O)N1", "inhibition": "57% (active)"}, {"smiles": "CC(=O)C(=Nc1ccc(C)cc1C)NNc1cc(C(N)=O)c(Cl)cc1Cl", "inhibition": "70% (active)"}, {"smiles": "O=C(O)c1ccc(N/N=C/c2ccccc2C(F)(F)F)cc1", "inhibition": "6%"}, {"smiles": "CCOc1ccccc1OCCOc1ccc(C)cc1C(C)(C)C", "inhibition": "17%"}, {"smiles": "COc1ccc(C(=O)Nc2ccc(-c3nc4cc(C)c(C)cc4o3)cc2)cc1Cl", "inhibition": "51% (active)"}, {"smiles": "Cc1ccc([N+](=O)[O-])cc1-c1ccc(/C=C(\\C#N)C(=O)NCc2ccco2)o1", "inhibition": "1%"}, {"smiles": "COc1ccc(Cl)cc1C(=O)Nc1cccc(-c2nc3ncccc3o2)c1C", "inhibition": "3%"}, {"smiles": "Cc1cccc(N2C(=O)/C(=C/C=C/c3ccco3)C(=O)NC2=S)c1", "inhibition": "11%"}, {"smiles": "Nc1nc(CN2C(=O)c3ccccc3C2=O)cs1", "inhibition": "2%"}, {"smiles": "Cc1ccc(C(=O)NC(C(=O)NC(C)(C)C)C23CC4CC(CC(C4)C2)C3)cc1", "note": "(configuration not stated)", "inhibition": "16%"}, {"smiles": "COc1cc(C2/C(=C(\\O)c3ccc(C)cc3)C(=O)C(=O)N2CCCC(=O)O)ccc1O", "note": "(configuration not stated)", "inhibition": "0%"}, {"smiles": "CCc1nnc(NC(=O)c2cnccn2)s1", "inhibition": "9%"}, {"smiles": "COc1ccc(CN2CCN(C(=O)c3cccs3)CC2)c(OC)c1", "inhibition": "5%"}, {"smiles": "O=S(=O)(Nc1cccc(I)c1)c1ccccc1", "inhibition": "0%"}, {"smiles": "Cc1cc(C)nc(SCC(=O)c2ccc(O)c(O)c2)n1", "inhibition": "74% (active)"}, {"smiles": "COc1ccc(NC(=O)/C=C/c2ccc(C)o2)cc1", "inhibition": "21%"}, {"smiles": "Cc1ccc(NC(=O)C(C(C)C)N2C(=O)c3ccccc3C2=O)c(C)c1", "note": "(configuration not stated)", "inhibition": "12%"}, {"smiles": "CCOc1ccccc1N(CC(=O)N/N=C(\\C)c1cccc(Br)c1)S(C)(=O)=O", "inhibition": "66% (active)"}, {"smiles": "COc1ccc(N(CC(=O)NCCSCc2ccccc2Cl)S(C)(=O)=O)cc1", "inhibition": "22%"}, {"smiles": "CCOC(=O)Cc1csc(NC(=O)COc2c(C)cccc2C)n1", "inhibition": "5%"}, {"smiles": "CCOc1nc(Nc2ccc(Cl)cc2)nc(N2CCCCC2)n1", "inhibition": "9%"}, {"smiles": "N#Cc1ccccc1COc1ccc(C=C2C(=O)NC(=S)NC2=O)cc1Br", "inhibition": "46%"}, {"smiles": "COc1ccc(CNC(=O)CN(Cc2ccccc2)S(=O)(=O)c2ccccc2)cc1", "inhibition": "10%"}, {"smiles": "Cc1ccc2nc(-c3ccc(NC(=O)/C=C/c4ccc(Cl)cc4)cc3)oc2c1", "inhibition": "48%"}, {"smiles": "O=CNC(NC(=S)Nc1cc(Cl)ccc1Cl)C(Cl)(Cl)Cl", "note": "(configuration not stated)", "inhibition": "17%"}, {"smiles": "CC1=C(C(=O)OC2CCCC2)C(c2ccccc2Cl)NC(=O)N1C", "note": "(configuration not stated)", "inhibition": "5%"}, {"smiles": "CCN(CC)S(=O)(=O)c1ccc(C(C)(C)C)cc1", "inhibition": "15%"}, {"smiles": "COc1ccc(C(=O)NC(=S)Nc2ccc3oc(-c4cccc(F)c4)nc3c2)cc1[N+](=O)[O-]", "inhibition": "41%"}, {"smiles": "COc1cc2ccccc2cc1C(=O)Nc1cccc2ccccc12", "inhibition": "10%"}, {"smiles": "CC(C)COc1ccc(/C=C2\\SC(=S)NC2=O)cc1", "inhibition": "22%"}, {"smiles": "COc1ccc(C(=O)N2CCN(C(c3ccccc3)c3ccccc3)CC2)cc1OC", "inhibition": "13%"}, {"smiles": "COc1cc(C(=O)NN2C(=O)/C(=C/c3ccccc3)SC2=S)ccc1O", "inhibition": "4%"}, {"smiles": "O=C1NC(=S)N(c2ccccc2)C(=O)/C1=C\\C=C\\c1ccccc1[N+](=O)[O-]", "inhibition": "16%"}, {"smiles": "COc1cc(NC(=O)c2ccc(Cl)cc2Cl)ccc1NC(=O)c1cc2ccccc2o1", "inhibition": "21%"}, {"smiles": "O=C(Cn1c(NCCO)nc2ccccc21)c1cccc(Br)c1", "inhibition": "3%"}, {"smiles": "CCOc1ccc(C(=O)Nc2ccc(-c3nc4cc(C)ccc4o3)cc2)cc1Cl", "inhibition": "12%"}, {"smiles": "Cc1ccc2nc(-c3ccc(NC(=S)NC(=O)c4ccc([N+](=O)[O-])cc4)cc3)oc2c1", "inhibition": "50% (active)"}, {"smiles": "O=C1C2C3C=CC(CC3)C2C(=O)N1/N=C/c1ccc(I)o1", "note": "(configuration not stated)", "inhibition": "3%"}, {"smiles": "COC(=O)C1=C(C(=O)OC)SC(=C2C(=S)C(C)(C)Nc3ccc(C(c4ccccc4)(c4ccccc4)c4ccccc4)cc32)S1", "inhibition": "53% (active)"}, {"smiles": "N/C(Cc1ccc([N+](=O)[O-])cc1)=N\\OC(=O)c1ccc([N+](=O)[O-])cc1", "inhibition": "6%"}, {"smiles": "Cc1nc2ccccn2c1C(=O)N/N=C\\c1ccccc1[N+](=O)[O-]", "inhibition": "9%"}, {"smiles": "N#C/C(=C\\c1cn(CC(=O)Nc2ccccc2)c2ccccc12)C(=O)Nc1ccccc1", "inhibition": "0%"}, {"smiles": "COc1ccc(C(=O)Nc2ccc(I)cc2Cl)cc1OC", "inhibition": "8%"}, {"smiles": "Cc1ccccc1C(=O)Nc1ccc2c(c1)C(=O)c1ccccc1C2=O", "inhibition": "18%"}, {"smiles": "COc1ccc(/C=N/NC(=O)c2cc(-c3ccc(Cl)cc3)n[nH]2)cc1", "inhibition": "14%"}, {"smiles": "C=CCOc1cccc(/C=N/NC(=O)C(=O)Nc2ccc(C)c(C)c2)c1", "inhibition": "1%"}, {"smiles": "C/C(=N/NC(=O)c1ccc2c(c1)OCO2)c1ccc(Br)s1", "inhibition": "13%"}, {"smiles": "O=C(N/N=C/c1cc([N+](=O)[O-])ccc1Cl)c1ccc(O)c(O)c1", "inhibition": "63% (active)"}, {"smiles": "Cc1ccc(S(=O)(=O)Oc2cccc(/C=C3\\SC(N)=NC3=O)c2)cc1", "inhibition": "15%"}, {"smiles": "COc1cc(/C=C/C(=O)c2c(-c3ccccc3)c3cc(Cl)ccc3[nH]c2=O)cc(OC)c1OC", "inhibition": "3%"}, {"smiles": "CCOc1ccccc1N(CC(=O)N/N=C(\\C)c1cccc(NC(=O)c2ccccc2)c1)S(=O)(=O)c1ccccc1", "inhibition": "5%"}, {"smiles": "O=S(=O)(Nc1ccc(Nc2ccccc2)cc1)c1ccc2ccccc2c1", "inhibition": "0%"}, {"smiles": "CCc1ccc(OCCCN2CCOCC2)cc1", "inhibition": "3%"}, {"smiles": "CC1=C(C(=O)OC2CCCCCC2)C(c2ccccc2)NC(=O)N1", "note": "(configuration not stated)", "inhibition": "14%"}, {"smiles": "COc1ccc(-c2nc3cc(NC(=O)c4ccc(F)cc4)ccc3o2)cc1Cl", "inhibition": "13%"}, {"smiles": "CCCCNCCCCCOc1ccccc1C(C)C", "inhibition": "5%"}, {"smiles": "Cc1ccc(-c2nc3ccccc3[nH]2)cc1NC(=O)/C=C\\c1ccccc1", "inhibition": "15%"}, {"smiles": "COc1ccc(C(=O)NC(=S)Nc2ccc3oc(-c4ccccc4Cl)nc3c2)cc1OC", "inhibition": "14%"}, {"smiles": "Oc1c(C=Nc2ccccc2)sc2ccccc12", "inhibition": "4%"}, {"smiles": "COc1ccc(/C=C2\\SC(=S)N(C3CCCCC3)C2=O)cc1O", "inhibition": "5%"}, {"smiles": "O=C1C=CC(=NS(=O)(=O)c2cc(Cl)ccc2Cl)C=C1", "inhibition": "46%"}, {"smiles": "CCOc1ccc(C(=O)Nc2ccc(Br)cn2)cc1Cl", "inhibition": "4%"}, {"smiles": "O=C1C=CC(=NS(=O)(=O)c2ccc(Cl)cc2)C=C1", "inhibition": "28%"}, {"smiles": "Clc1cccc(OCCCN2CCOCC2)c1Cl", "inhibition": "2%"}, {"smiles": "Cc1ccc(/C=N/NC(=O)Cc2ccc(Cl)cc2)o1", "inhibition": "7%"}, {"smiles": "Cc1ccc(-c2n[nH]c(=S)n2/N=C/c2ccc(O)cc2O)cc1", "inhibition": "8%"}, {"smiles": "CCCOC(=O)c1ccc(NC(=S)NC(=O)c2ccc(OCCC)cc2)cc1", "inhibition": "20%"}, {"smiles": "COc1ccc(C2NC(=O)NC(C)=C2C(=O)OCC(Cl)(Cl)Cl)cc1OC", "note": "(configuration not stated)", "inhibition": "2%"}, {"smiles": "N#C/C(=C\\c1cc(Br)ccc1OCc1ccccc1)C(N)=O", "inhibition": "10%"}, {"smiles": "COc1ccc(C2C(C#N)=C(N)OC3=C2C(=O)CC(c2ccccc2)C3)cc1C", "note": "(configuration not stated)", "inhibition": "9%"}, {"smiles": "Cc1ccc(-c2nc3cc(NC(=S)NC(=O)c4cccs4)ccc3o2)cc1", "inhibition": "7%"}, {"smiles": "O=C1OC(c2sc3ccccc3c2Cl)=N/C1=C/c1ccc(F)cc1", "inhibition": "1%"}, {"smiles": "COc1cc(/C=C2/SC(=S)NC2=O)ccc1OCc1ccccc1C#N", "inhibition": "46%"}, {"smiles": "Cc1ccc2nc(-c3cccc(NC(=O)c4ccc5ccccc5c4)c3)oc2c1", "inhibition": "38%"}, {"smiles": "COc1ccc(/C=C2/SC(=S)NC2=O)cc1I", "inhibition": "39%"}, {"smiles": "Cc1ccc(C)c(OCCOc2ccc(Cl)cc2/C=C2\\SC(=S)NC2=O)c1", "inhibition": "63% (active)"}, {"smiles": "COc1ccc(-c2nc3ccc(Cc4ccc5nc(-c6ccc(OC)cc6)c(-c6ccc(OC)cc6)nc5c4)cc3nc2-c2ccc(OC)cc2)cc1", "inhibition": "55% (active)"}, {"smiles": "Cc1ccc(C(=O)Nc2sc3c(c2C(N)=O)CCCCCC3)cc1", "inhibition": "32%"}, {"smiles": "NC1=NC(=O)/C(=C/c2ccc(OS(=O)(=O)c3cccc([N+](=O)[O-])c3)cc2)S1", "inhibition": "25%"}, {"smiles": "COc1ccc2oc(=O)c(-c3nnc(Nc4ccccc4C)s3)cc2c1", "inhibition": "10%"}, {"smiles": "O=C(/C=C/c1ccc(Cl)cc1)NC(=S)Nc1ccc(NC(=O)c2cccs2)cc1", "inhibition": "24%"}, {"smiles": "O=C(/C=C/c1ccccc1Cl)c1c(-c2ccccc2)c2cc(Br)ccc2[nH]c1=O", "inhibition": "49%"}, {"smiles": "CCOc1cc(C(=S)N2CCCCC2)ccc1O", "inhibition": "8%"}, {"smiles": "Cc1cccc(-n2c(O)c(/C=C3\\C=CC=N3)c(=O)[nH]c2=S)c1", "inhibition": "11%"}, {"smiles": "CC(=O)c1ccc(NS(=O)(=O)c2cccc(S(=O)(=O)c3ccc(Cl)c(Cl)c3)c2)cc1", "inhibition": "10%"}, {"smiles": "O=C1c2cccc3ccc(Cl)c(c23)C(=O)N1Oc1ccc([N+](=O)[O-])cc1[N+](=O)[O-]", "inhibition": "3%"}, {"smiles": "Oc1ccc2ccccc2c1CN1CCOCC1", "inhibition": "7%"}]}]}
